Test results from PubChem BioAssay (NCATS).
Records with an inconclusive call do not appear. The source made the active and inactive calls. The call rests on the fitted dose curve; in most records, active means well fitted curve in the direction sought with a large enough effect; inconclusive means small, poorly fitted or top-dose-only effect, or another doubt; inactive means no such curve, though single readings can be large; an effect the other way counts as inactive or inconclusive.

Legend:
[1] = qHTS Screen of the MIPE 4.0 Collection Against Ewings Sarcoma (TC71) (AID 1259253); details: TC71 Ewing sarcoma viability, CellTiter-Glo, 48 h; series mostly up to 45.8 µM; further: nearly all actives have a fitted effect of over 40% in size; further: potency means the concentration at half of the fitted maximal effect
Procedure, shortened: (§1)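 After a 4 h attachment period in RPMI/5% FBS, cells were pin-dosed with test compounds; DMSO served as negative and 9.2 uM bortezomib (final) as positive control. Luminescent CellTiter-Glo signal at 48 h defined viability.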

[2] = qHTS Screen of the MIPE 4.0 Collection Against Ewings Sarcoma (TC32) (AID 1259256); details: TC32 Ewing sarcoma viability, CellTiter-Glo, 48 h; series mostly up to 45.8 µM; further: nearly all actives have a fitted effect of over 45% in size; further: potency means the concentration at half of the fitted maximal effect
Procedure, shortened: as §1

[3] = Identifying Small Molecule Inhibitors of Pancreatic Cancer Stem Cells (SN12C, Adherent) (AID 1259358); details: viability/growth inhibition; series mostly up to 46.1 µM;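 further: cell survival measured after 48 h of compound exposure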; further: potency means the concentration at half of the fitted maximal effect
Procedure, shortened: (§2)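 Adherent (2D) versus sphere (3D) formats; spheres generated 14 d in SCM beforehand. Compound transferred by pin tool after 4 h, 48 h incubation, CellTiter-Glo endpoint.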

[4] = Identifying Small Molecule Inhibitors of Pancreatic Cancer Stem Cells (SN12C, Spheroid) (AID 1259360); details: Potency: SN12C spheroid viability; series mostly up to 46.1 µM
Procedure, shortened: (§3)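 Pre-formed 14-day tumor spheroids or adherent cells dosed and incubated 48 h, 37C, 5% CO2. Viability assessed by CellTiter-Glo.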

[5] = Identifying Small Molecule Inhibitors of Pancreatic Cancer Stem Cells (A278, Adherent) (AID 1259361); details: series mostly up to 46.1 µM;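 further: viability read after 48 h compound exposure; nearly all actives have a fitted effect of over 35% in size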
Procedure, shortened: as §2

[6] = qHTS Screen of the MIPE 4.0 Collection Against Ewings Sarcoma (EW8) (AID 1259255); details: EW8 Ewing sarcoma viability, CellTiter-Glo, 48 h; series mostly up to 45.8 µM; further: nearly all actives have a fitted effect of over 35% in size
Procedure, shortened: as §1

[7] = Identifying Small Molecule Inhibitors of Pancreatic Cancer Stem Cells (A2780, Spheroid) (AID 1259357); details: Potency: A2780 spheroid viability; series mostly up to 46.1 µM;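 further: spheroids pre-formed over 14 days in stem cell medium on hydrogel; compound exposure lasted 48 h before the ATP luminescence read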
Procedure, shortened: as §3

## COc1ccc(-c2cc(=O)c3c(O)cc(O[C@@H]4O[C@H](CO[C@@H]5O[C@@H](C)[C@H](O)[C@@H](O)[C@@H]5O)[C@@H](O)[C@H](O)[C@@H]4O)cc3o2)cc1O
[1]
  Potency: 18.7 µM (active)
[2]
  Potency: 26.4 µM (active)

## CN(C)CCOc1ccc(-c2nc(-c3ccc4c(c3)CCC4=NO)c(-c3ccncc3)[nH]2)cc1
[1]
  Potency: 26.4 µM (active)
[2]
  Potency: 23.5 µM (active)

## CCC=CC[C@H]1C(=O)CC[C@@H]1CC(=O)OC
[1]
  Potency: 16.6 µM (active)
[3]
  Potency: inactive
[4]
  Potency: inactive
[5]
  IC50 (viability decrease): inactive

## COc1ccc(C=CC(=O)Nc2ccccc2C(=O)O)cc1OC
[6]
  Potency: inactive

## Cc1cc2c(cc1C1(c3ccc(C(=O)O)cn3)CC1)C(C)(C)CCC2(C)C
[1]
  Potency: inactive
[2]
  Potency: inactive
[7]
  Potency: inactive
[3]
  Potency: inactive

## CNc1nc(-c2ccc3c(N)n[nH]c3c2)cc(N2C[C@@H](C(=O)NC3CCCCC3)CC[C@@H]2C)n1
[1]
  Potency: 20.9 µM (active)
[2]
  Potency: 6.62 µM (active)

## CC(C)Oc1cc(Nc2nc(N[C@@H](C)c3ccc(F)cn3)ncc2Cl)[nH]n1
[1]
  Potency: 16.6 µM (active)
[2]
  Potency: 16.6 µM (active)
[5]
  IC50 (viability decrease): 13.2 µM (active)

## COc1cc2nccc(Oc3ccc(NC(=O)Nc4cc(C)on4)c(Cl)c3)c2cc1OC
[1]
  Potency: 2.64 µM (active)
[2]
  Potency: 2.96 µM (active)
[3]
  Potency: 16.6 µM (active)

## C[C@@H]1[C@H](C)CC[C@]2(C(=O)O)CC[C@]3(C)C(=CC[C@@H]4[C@@]5(C)CC[C@H](O)C(C)(C)[C@H]5CC[C@]43C)[C@@H]12
[1]
  Potency: 1.71 µM (active)
[2]
  Potency: 1.52 µM (active)

## C[C@]12C=CC(=O)C=C1CC[C@@H]1[C@@H]2[C@@H](O)C[C@@]2(C)[C@@H]1CC[C@]2(O)C(=O)CO
[1]
  Potency: inactive
[2]
  Potency: inactive
